Compound activity deposited in PubChem by National Center for Advancing Translational Sciences (NCATS).
HCV inhibitor: inhibitors of hepatitis C virus infection | Potency, µM (top dose mostly 41.8 µM), for the others: top-dose activity change, negative = inhibition, hits mostly inhibitors | AID 651820 | Huh7.5.1 HCVcc-Cre infection, luciferase reporter, 44 h | 340,000 tested, 3.4% active
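Cells (1,000/well) were plated 4 h before compound, then infected with HCVcc-Cre virus (~0.5 moi). After 44 h further culture, infection was read as luciferase luminescence following a 15 min substrate incubation at room temperature.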
RE007 growth inh: less growth of the S. pombe RE007 Vpr strain. S. pombe RE007 Vpr strain, BacTiter-Glo ATP luminescence, 24 h. Potency, µM (series often up to 92.2 µM), for inactives: at the highest dose activity change, negative = less growth, usual class: inhibitors. 360,000 tested, 0.21% active. AID 651644; active = well fitted falling curve with a large enough effect; inconclusive = small, poorly fitted or top-dose-only effect; inactive = no such curve, though single readings can be large or run the other way; note: nearly all actives have a fitted effect of over 50% in size
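Fission yeast RE007 carrying one integrated HIV-1 vpr copy, seeded at OD 0.01 in PMG+AL medium with 23 nL pinned compound. Grown 24 h at 30 degrees; viability read by BacTiter-Glo luminescence after 5 min.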
Marburg entry inh: inhibitors of Marburg virus binding or cell entry; Marburg virus pseudotyped entry inhibition, cell reporter; Potency, µM (series often up to 37.8 µM), for the others: at the top dose activity change, negative = inhibition, most hits filed as inhibitors; 300,000 tested, 1.8% active; AID 540276; calls by dose curve; tested in HEK293 cells
Lassa entry inh: Lassa virus entry inhibition; Lassa virus pseudotype entry inhibition, cell reporter; Potency, µM (highest dose often 37.9 µM), without a hit: at the highest dose activity change, negative = inhibition, actives largely listed as inhibitors; 300,000 tested, 1.2% active; calls by dose curve; tested in HEK293 cells; note: nearly all actives have a fitted effect of over 50% in size
FMDV inh: antivirals against foot and mouth disease virus. FMDV antiviral cell-based qHTS. Potency, µM (series often up to 57.9 µM), for inactives: at the highest dose activity change, negative = inhibition, actives largely listed as inhibitors. 410,000 tested, 1.2% active. AID 1159524; calls by dose curve; tested in HEK293T cells; note: read-out not given here; nearly all actives have a fitted effect of over 45% in size
Sm TGR inh: S. mansoni TGR enzyme inhibition | Potency, µM (doses to about 114 µM), for inactives: top-dose activity change, negative = inhibition, hits mostly inhibitors | 360,000 tested, 3% active | purified TGR, DTNB reduction, TNB absorbance 405 nm | Q962Y6; note: nearly all actives have a fitted effect of over 60% in size
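TGR 20 nM + NADPH 100 uM (dispensed conc.), cpd preinc 15 min RT; start with NADPH (500 uM addition) then DTNB (15 mM addition). Kinetic TNB absorbance, 405 nm filter. Four-parameter Hill fit across titration.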
Numbers without * were called inactive; [ ] = remark or other dose. Hits are enriched below; roughly 7.2% of the tested compounds scored in any of these assays. Unless noted, calls come from the whole dose curve; as a rule, active = well fitted curve in the direction sought with a large enough effect; inconclusive = small, poorly fitted or top-dose-only effect, or another doubt; inactive = no such curve, though single readings can be large; an effect the other way counts as inactive or inconclusive. % is set by controls: 0 for no effect and ±100 for the full control effect; potency is the fitted concentration of half-maximal effect.

Results for O=C(Nc1ccccc1N1CCOCC1)c1cc2c(s1)CCCCC2 ?
HCV inhibitor: -6%; RE007 growth inh: 0%; Marburg entry inh: inconclusive; Lassa entry inh: inconclusive; FMDV inh: 40%; Sm TGR inh: 6%

What do the screens show for `O=C1/C(=C/c2ccco2)CCC1C1CCCC1` (stereo unspecified)?
HCV inhibitor: 11%; RE007 growth inh: 3%; Marburg entry inh: 2%[46.1 µM]; Lassa entry inh: inconclusive; FMDV inh: 32%; Sm TGR inh: 50µM*

What do the screens show for `Cc1cccc2c1-c1sc(C(=O)Nc3cccnc3)cc1CO2`?
HCV inhibitor: 22µM*; RE007 growth inh: 1%; FMDV inh: 22%; Sm TGR inh: 4%

How did CCN(CC)C(=O)C1CCCN(C(=O)c2cc(COc3ccc4ncccc4c3)on2)C1 (stereo unspecified) do in these assays?
HCV inhibitor: inconclusive; RE007 growth inh: -3%; FMDV inh: inconclusive; Sm TGR inh: -5%

What do the screens show for `Cc1ccccc1NC1=CC(=O)CC(C)(C)C1`?
HCV inhibitor: 18%; RE007 growth inh: -7%; Marburg entry inh: -2%; Lassa entry inh: -2%; FMDV inh: 7%; Sm TGR inh: -14%

How did Cc1nn(Cc2ccccc2)c2sc(C(=O)N3CCN(Cc4ccc5c(c4)OCO5)CC3)cc12 do in these assays?
HCV inhibitor: inconclusive; RE007 growth inh: 5%; Marburg entry inh: inconclusive; Lassa entry inh: inconclusive; FMDV inh: 32µM*; Sm TGR inh: 1%

How did Oc1ccccc1-c1nc2c3ccccc3c3ccccc3c2[nH]1 do in these assays?
HCV inhibitor: inconclusive; RE007 growth inh: -13%; FMDV inh: -18%; Sm TGR inh: 2%

How did CN(c1ccc(OCC(=O)N2CCN(c3ccc(F)cc3)CC2)cc1)S(=O)(=O)c1cccs1 do in these assays?
HCV inhibitor: 3.5µM*; RE007 growth inh: -8%; Marburg entry inh: 8.9µM*; Lassa entry inh: inconclusive; FMDV inh: -24%; Sm TGR inh: inconclusive

What do the screens show for `O=C1C(C=Nc2ccc(F)cc2)=C(O)c2ccccc21`?
HCV inhibitor: 3%; RE007 growth inh: 4%; Marburg entry inh: 9%[46.1 µM]; Lassa entry inh: inconclusive; FMDV inh: -52%; Sm TGR inh: 4%

How did CC(=O)Nc1ccc(NC(=O)C2CCCN(C(=O)c3ccc(Cl)cc3)C2)cc1 (stereo unspecified) do in these assays?
HCV inhibitor: 21%; RE007 growth inh: 4%; Marburg entry inh: -10%[46.1 µM]; FMDV inh: -15%; Sm TGR inh: 7%

Results for O=C(NC1CC1)c1ccc2c(c1)N(Cc1ccc(Cl)cc1)CCS2 ?
HCV inhibitor: 22µM*; RE007 growth inh: -4%; FMDV inh: -28%; Sm TGR inh: -1%

What do the screens show for `COc1ccc(OC)c(NC(=O)c2cccc(N3C(=O)C4C5CCC(C5)C4C3=O)c2)c1` (stereo unspecified)?
RE007 growth inh: 0%; Marburg entry inh: inconclusive; Lassa entry inh: inconclusive; FMDV inh: 20µM*; Sm TGR inh: 7%

How did Nc1nc2c(nc(Sc3ccc(Cl)cc3)n2C2OC(CO)C(O)C2O)c(=O)[nH]1 (stereo unspecified) do in these assays?
FMDV inh: -13%

How did CCCn1c(C)cc(=O)c2cc(NC(=O)c3cnccn3)ccc21 do in these assays?
HCV inhibitor: 2.2µM*; RE007 growth inh: -21%; Marburg entry inh: -20%; Lassa entry inh: -8%; FMDV inh: -9%; Sm TGR inh: -22%

Results for O=C(Nc1ccc(Oc2ccccc2)nc1)C1CCCCN1Cc1cccc(O)c1 (stereo unspecified) ?
HCV inhibitor: inconclusive; RE007 growth inh: -3%; Marburg entry inh: inconclusive; Lassa entry inh: inconclusive; FMDV inh: -7%; Sm TGR inh: 5%

What do the screens show for `COc1ccccc1-c1oc2ccccc2c1C#CC1(O)CCCCC1`?
HCV inhibitor: -22%; RE007 growth inh: 4%; FMDV inh: -18%

What do the screens show for `c1coc(-c2nn3c(-c4ccco4)nnc3s2)c1`?
HCV inhibitor: 21%; RE007 growth inh: 2%; Marburg entry inh: 2%; Lassa entry inh: 8%; FMDV inh: 6%; Sm TGR inh: 14µM*
